Data reported in the supplement of paper PMC8975748.
Structures can show the parent of a compound that is named as a salt.

tested on: Saccharomyces cerevisiae BY4741 SeMeCo community; assay: z-score of subpopulation abundance vs DMSO median, subpopulation auxotrophic for UM; higher = larger share of this subpopulation than in DMSO controls; conditions: 10 µM; 24 h; SM minimal medium; subpopulation (auxotrophy): UM
Description: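 Fluorescent four-plasmid SeMeCo (self-establishing metabolically cooperating S. cerevisiae BY4741 community; plasmids pH-mRuby2, pL-mWasabi, pU-eCFP, pM-TagRFP657) was grown 24 h in minimal SM medium with each Selleck FDA-approved drug at 10 µM in 384-well plates. Cells were fixed and imaged by high-content confocal microscopy. For each auxotrophic subpopulation (and the prototroph), a z-score gives the deviation from the DMSO vehicle-control population median.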

First: COc1ccc(CC2c3cc(OC)c(OC)cc3CC[N+]2(C)CCC(=O)OCCCCCOC(=O)CC[N+]2(C)CCc3cc(OC)c(OC)cc3C2Cc2ccc(OC)c(OC)c2)cc1OC (stereo not given) [Atracurium Besylate]
Second: CCNC(=O)[C@@H]1CCCN1C(=O)[C@H](CCCNC(=N)N)NC(=O)[C@H](CC(C)C)NC(=O)[C@@H](CC(C)C)NC(=O)[C@H](Cc1ccc(O)cc1)NC(=O)[C@H](CO)NC(=O)[C@H](Cc1c[nH]c2ccccc12)NC(=O)[C@H](Cc1c[nH]cn1)NC(=O)[C@@H]1CCC(=O)N1 [Leuprolide Acetate]
The “z-score of subpopulation abundance” value of the first is lower: -0.21 for the first, 0.23 for the second.

First: CCCN1CCCC[C@H]1C(=O)Nc1c(C)cccc1C [Ropivacaine]
Second: CCCCOc1ccc(C(=O)CCN2CCCCC2)cc1 [Dyclonine HCl]
The “z-score of subpopulation abundance” value of the first is higher: -0.14 for the first, -0.42 for the second.

Going from CC(=O)OCC(CCn1cnc2cnc(N)nc21)COC(C)=O [Famciclovir] to Nc1nc2[nH]cc(CCc3ccc(C(=O)N[C@@H](CCC(=O)O)C(=O)O)cc3)c2c(=O)[nH]1 [Pemetrexed Disodium Hydrate], the “z-score of subpopulation abundance” value falls from -0.68 to -7.6.

First: O=C(O)c1cn(C2CC2)c2cc(N3CCNCC3)c(F)cc2c1=O [Ciprofloxacin hydrochloride hydrate]
Second: O=C(O)c1cc(-c2ccc(F)cc2F)ccc1O [Diflunisal]
The “z-score of subpopulation abundance” value of the first is higher: 0.65 for the first, -3.18 for the second.

Going from C#CCN[C@@H]1CCc2ccccc21 [Rasagiline] to CN1CCC(=C2c3ccccc3CCc3sccc32)CC1 [Pizotifen Malate], the “z-score of subpopulation abundance” value falls from 0.58 to -0.43.

Going from CCCOc1ccc2c(c1)CC[C@@H]1[C@@H]2CC[C@]2(C)[C@@H](OC)CC[C@@H]12 [Promestriene] to C#C[C@]1(O)CC[C@H]2[C@@H]3CCC4=CC(=O)CC[C@@H]4[C@H]3CC[C@@]21CC [Levonorgestrel], the “z-score of subpopulation abundance” value falls from 1.71 to -0.13.

First: CC(C)c1nc(N(C)S(C)(=O)=O)nc(-c2ccc(F)cc2)c1/C=C/[C@@H](O)C[C@@H](O)CC(=O)O [Rosuvastatin Calcium]
Second: COC(=O)C1=C(C)NC(C)=C(C(=O)OCC(C)C)C1c1ccccc1[N+](=O)[O-] (stereo not given) [Nisoldipine]
The “z-score of subpopulation abundance” value of the first is higher: 2.31 for the first, 0.03 for the second.

First: C1CCN2C[C@@H]3C[C@@H](CN4CCCC[C@@H]34)[C@H]2C1 [(-)-Sparteine Sulfate]
Second: OCCN(CCO)c1nc(N2CCCCC2)c2nc(N(CCO)CCO)nc(N3CCCCC3)c2n1 [Dipyridamole]
The “z-score of subpopulation abundance” value of the first is higher: 0.01 for the first, -8.15 for the second.

Going from C[C@H](Nc1ncnc2nc[nH]c12)c1cc2cccc(Cl)c2c(=O)n1-c1ccccc1 [Duvelisib (IPI-145, INK1197)] to Cc1cc(=O)n(-c2ccccc2)n1C [Antipyrine], the “z-score of subpopulation abundance” value falls from -0.3 to -1.23.

First: CC[C@H](C)C[C@H](C)CCCCCCCCC(=O)N[C@H]1C[C@@H](O)[C@@H](NCCN)NC(=O)[C@@H]2[C@@H](O)CCN2C(=O)[C@H]([C@H](O)CCN)NC(=O)[C@H]([C@H](O)[C@@H](O)c2ccc(O)cc2)NC(=O)[C@@H]2C[C@@H](O)CN2C(=O)[C@H]([C@@H](C)O)NC1=O [Caspofungin Acetate]
Second: C/C(=C\C(=O)OCCCCCCCCC(=O)O)C[C@@H]1OC[C@H](C[C@@H]2O[C@H]2[C@@H](C)[C@H](C)O)[C@@H](O)[C@H]1O [Mupirocin calcium]
The “z-score of subpopulation abundance” value of the first is lower: -2.51 for the first, 1.73 for the second.

Going from NCC[C@H](O)C(=O)N[C@@H]1C[C@H](N)[C@@H](O[C@H]2O[C@H](CN)[C@@H](O)[C@H](O)[C@H]2O)[C@H](O)[C@H]1O[C@H]1O[C@H](CO)[C@@H](O)[C@H](N)[C@H]1O [Amikacin hydrate] to CN[C@@H]1[C@H](O[C@H]2[C@H](O[C@H]3[C@H](O)[C@@H](O)[C@H](NC(=N)N)[C@@H](O)[C@@H]3NC(=N)N)O[C@@H](C)[C@]2(O)CO)O[C@@H](CO)[C@H](O)[C@H]1O [Dihydrostreptomycin sulfate], the “z-score of subpopulation abundance” value falls from -0.12 to -0.47.

First: CS(=O)(=O)c1ccc(C2=C(c3ccccc3)C(=O)OC2)cc1 [Rofecoxib]
Second: O=C(O)CCC(=O)c1ccc(-c2ccccc2)cc1 [Fenbufen]
The “z-score of subpopulation abundance” value of the first is higher: 0.95 for the first, -0.92 for the second.

Compared with COCCCC/C(=N\OCCN)c1ccc(C(F)(F)F)cc1 [Fluvoxamine maleate], CCCCOc1ccc(CC(=O)NO)cc1 [Bufexamac] is lower in “z-score of subpopulation abundance” value: -0.21 for the first, -0.32 for the second.

Going from CO/N=C(\C(=O)N[C@@H]1C(=O)N2C(C(=O)[O-])=C(C[N+]3(C)CCCC3)CS[C@H]12)c1csc(N)n1 [Cefepime Dihydrochloride Monohydrate] to Cc1nc(NC(=O)N2CCC[C@H]2C(N)=O)sc1-c1ccnc(C(C)(C)C(F)(F)F)c1 [Alpelisib (BYL719)], the “z-score of subpopulation abundance” value rises from 0.07 to 0.25.

First: CC1(C)S[C@@H]2[C@H](NC(=O)COc3ccccc3)C(=O)N2[C@H]1C(=O)O [Penicillin V potassium salt]
Second: CCc1nn(CCCN2CCN(c3cccc(Cl)c3)CC2)c(=O)n1CCOc1ccccc1 [Nefazodone hydrochloride]
The “z-score of subpopulation abundance” value of the first is higher: 0.57 for the first, -0.31 for the second.

First: O=C1C(=O)c2ccccc2C(O)=C1C1CCC(c2ccc(Cl)cc2)CC1 (stereo not given) [Atovaquone]
Second: CN1CCC[C@@H]1Cc1c[nH]c2ccc(CCS(=O)(=O)c3ccccc3)cc12 [Eletriptan HBr]
The “z-score of subpopulation abundance” value of the first is higher: 0.03 for the first, -0.86 for the second.

Going from CCOC(=O)C1=C(C)NC(C)=C(C(=O)OC)C1c1cccc(Cl)c1Cl (stereo not given) [Felodipine] to CCC1=C(C)CN(C(=O)NCCc2ccc(S(=O)(=O)NC(=O)N[C@H]3CC[C@H](C)CC3)cc2)C1=O [Glimepiride], the “z-score of subpopulation abundance” value rises from -7.8 to 0.19.

Compared with Cc1ccc(-c2cc(C(F)(F)F)nn2-c2ccc(S(N)(=O)=O)cc2)cc1 [Celecoxib], Clc1ccc(COC(Cn2ccnc2)c2ccc(Cl)cc2Cl)cc1 (stereo not given) [Econazole nitrate] is higher in “z-score of subpopulation abundance” value: -0.75 for the first, 10.3 for the second.

Going from C[N+]1(C)CCC(=C(c2ccccc2)c2ccccc2)CC1 [Diphemanil Methylsulfate] to O=C(NCCN1CCOCC1)c1ccc(Cl)cc1, the “z-score of subpopulation abundance” value falls from 0.25 to -1.28.

First: Clc1ccc(C(Cn2ccnc2)OCc2ccsc2Cl)c(Cl)c1 (stereo not given) [Tioconazole]
Second: CCC(C)(C)c1ccc(CC(C)CN2C[C@@H](C)O[C@@H](C)C2)cc1 (stereo not given in full) [Amorolfine HCl]
The “z-score of subpopulation abundance” value of the first is lower: 8.69 for the first, 10 for the second.
